A number with no mark means an inactive call. Results filed as inconclusive are left out. Calls of active or inactive are those of the source. Calls come from the whole dose curve; as a rule, active = well fitted inhibition curve with a large enough effect; inconclusive = small, poorly fitted or top-dose-only effect; inactive = no such curve, though single readings can be large or run the other way.

A short description of the first assay: qHTS assay for measurement of the activity of small molecule inhibitors on Zika virus induced Caspase-3 activity in human iPSC derived neural progenitor cells (hNPCs) (AID 1224857). For activity change, negative = inhibition: % of control where 0% means no effect. Note: nearly all actives have a fitted effect of over 65% in size. Note: potency is the fitted concentration of half-maximal effect. The settings on record: hNPCs ZIKV-induced caspase-3/7, Caspase-Glo luminescence, 6 h; series mostly up to 45.7 µM; activity change, negative = inhibition: at the top concentration. The essentials:
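After overnight (16–20 h) culture at 350 cells/well, hNPCs get compound, then ZIKV 2 FFU/cell one hour later. Six hours on, Caspase-Glo 3/7 is added and luminescence measured.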
On the technique in general: Quantitative high-throughput screening tests each substance at several concentrations.
Consider `Cc1cn2cc(C(=O)N(C)CCO)cc(N[C@@H]3CCOc4cccc(C)c43)c2n1`, for which the “activity change, negative = inhibition” value was 25.9%.
`Nc1ccn([C@@H]2CS[C@H](CO)O2)c(=O)n1`: the “activity change, negative = inhibition” value is 1.95% [at 92.8 µM].
In the case of `Clc1cccc(-c2nnnn2Cc2cccnc2)c1Cl`, the “activity change, negative = inhibition” value was -3.96%.
Regarding `C[C@@H](Oc1cc(-n2cnc3ccc(CN4CCN(C)CC4)cc32)sc1C(N)=O)c1ccccc1C(F)(F)F`, the “activity change, negative = inhibition” value was 62.5%.
On to `CC(C)(C)NC(=O)[C@H]1CN(Cc2cccnc2)CCN1C[C@@H](O)C[C@@H](Cc1ccccc1)C(=O)N[C@H]1c2ccccc2C[C@H]1O`, for which the “activity change, negative = inhibition” value was 34.3%.
Still for that read-out and setting: under `O=C(NCCCNc1nc(Nc2cccc(NC(=O)N3CCCC3)c2)ncc1I)c1cccs1` stands -9.98%; under `CN1c2cc(O)c(N=NC(N)=O)cc2CC1S(=O)(=O)O` (stereo unspecified), 2.63%.
As for `c1cc(-c2cnn3cc(-c4ccc(OCCN5CCCCC5)cc4)cnc23)ccn1`, the “activity change, negative = inhibition” value was -16.3%.
For the compound `CC=CC1=C(C(=O)O)N2C(=O)[C@H](NC(=O)[C@H](N)c3ccc(O)cc3)[C@@H]2SC1`, the “activity change, negative = inhibition” value was 0.473%.
On the same count and under the same terms, under `CC(O)C1C(=O)N2C(C(=O)O)=C(SC3CNC(C(=O)N(C)C)C3)C(C)C12` (stereo unspecified) stands -23.8%.
Still for that read-out and setting: next, `c1nc2nc(Nc3ccc(N4CCOCC4)cc3)nc(NC3CCCCC3)c2[nH]1`: 15.4%.
As to `CC1COC2(CCN(c3nc(=O)c4cc(C(F)(F)F)cc([N+](=O)[O-])c4s3)CC2)O1` (stereo unspecified), the “activity change, negative = inhibition” value is 22.3%.
On the same count and under the same terms, next, `Nc1nccc(Oc2ccc(NC(=O)c3c[nH]cc(-c4ccc(F)cc4)c3=O)cc2F)c1Cl`: 1.21%; `CC(C)CC(=O)Nc1n[nH]c2c1CN(C(=O)C1CCN(C)CC1)C2(C)C`: 9.85%.
On to `OCc1ccc(-c2ccc(-c3ccc(CO)s3)o2)s1`, for which the Potency was 26.4 µM (active).
In the case of `Cc1nc(Nc2n[nH]c3c2CN(C(=O)N[C@H](CN(C)C)c2ccccc2)C3(C)C)c2sccc2n1`, the “activity change, negative = inhibition” value is 163%.
On the same count and under the same terms, next, `COc1cc(-c2nn(C3CCC(N4CCN(C(C)=O)CC4)CC3)c3ncnc(N)c23)ccc1NC(=O)c1cc2ccccc2n1C` (stereo unspecified): 51.2%.
On the same count and under the same terms, under `COc1cc2c(NC3CCN(C(C)C)CC3)nc(C3CCCCC3)nc2cc1OCCCN1CCCC1` stands 17.9%; under `COc1cc(C(=O)NS(=O)(=O)c2ccccc2C)ccc1Cc1cn(C)c2ccc(NC(=O)OC3CCCC3)cc12`, -27.4%.
Still for that read-out and setting: under `CCc1c2c(nc3ccc(O)cc13)-c1cc3c(c(=O)n1C2)COC(=O)[C@]3(O)CC` stands 109%; under `COC(=O)C[C@](O)(CCCC(C)(C)O)C(=O)O[C@@H]1C(OC)=C[C@]23CCCN2CCc2cc4c(cc2[C@H]13)OCO4`, 30.4%.

Another assay in a line: qHTS assay for measurement of the activity of small molecule inhibitors on Zika virus induced Caspase-3 activity in human astrocytoma cells (AID 1224859).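 Note: plate controls were ZIKV-infected untreated cells for no effect and uninfected cells for full effect.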 As to conditions: SNB-19 ZIKV-induced caspase-3/7, luminescence, 6 h; series mostly up to 45.7 µM; activity change, negative = inhibition: at the top concentration. The essentials: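 Inhibition of Zika-induced caspase-3/7 activity: SNB-19 cells, 1 h compound pretreatment, ZIKV 2 FFU/cell for 6 h at 37 C, Caspase-Glo luminescence read-out.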
As for `CC(C)c1cnn2c(NCc3ccccc3)cc(N[C@@H](CO)[C@H](O)CO)nc12`, the “activity change, negative = inhibition” value was 53.7%.
For the compound `COc1cc2c(Nc3ccc(NC(=O)c4ccccc4)cc3)ncnc2cc1OCCCN1CCOCC1`, the “activity change, negative = inhibition” value is 6.19%.
Turning to `CCn1cc(-c2ccnc3[nH]c(-c4cccc(CN(C)C)c4)cc23)c(-c2ccc(NC(=O)N(C)C)cc2)n1`, the “activity change, negative = inhibition” value was 43.4%.
For the compound `CC(C)c1noc(N2CCC(COc3ccc(-c4ccc(S(C)(=O)=O)cc4)nc3)CC2)n1`, the “activity change, negative = inhibition” value was -0.459%.
As to `COc1c(N2C[C@@H]3CCCN[C@H]3C2)c(F)cc2c(=O)c(C(=O)O)cn(C3CC3)c12`, the “activity change, negative = inhibition” value is 37.3%.
As to `C[C@@]12O[C@@H](C[C@]1(O)CO)n1c3ccccc3c3c4c(c5c6ccccc6n2c5c31)CNC4=O`, the “activity change, negative = inhibition” value is 283%.
As to `O=C(O)CO.[NH2-].[NH2-].[Pt+2]`, the “activity change, negative = inhibition” value was 25.3%.
As for `Nc1ncnc2c1c(-c1cccc(OCc3ccccc3)c1)cn2C1CC(CN2CCCC2)C1` (stereo unspecified), the “activity change, negative = inhibition” value is 9.48%.
On to `N#CCNC(=O)c1ccc(-c2ccnc(Nc3ccc(N4CCOCC4)cc3)n2)cc1`, for which the “activity change, negative = inhibition” value was 8.86%.
Same read-out and setting: next, `CCN(CC)CCNC(=O)c1ccc2nc(-c3ccccc3)c(-c3ccc(CN4CCC(n5c(=O)[nH]c6ccccc65)CC4)cc3)nc2c1`: 21.9%; `COc1cc2nccc(Oc3ccc(NC(=O)C4(C(=O)Nc5ccc(F)cc5)CC4)cc3)c2cc1OC`: 43.8%.
On the same count and under the same terms, next, `Cc1nc2ccc(CN(C)c3ccc(C(=O)N[C@@H](CCC(=O)O)C(=O)O)s3)cc2c(=O)[nH]1`: 4.85%.
On to `CN(c1ncccc1CNc1nc(Nc2ccc3c(c2)CC(=O)N3)ncc1C(F)(F)F)S(C)(=O)=O`, for which the “activity change, negative = inhibition” value is 22.9%.
Still for that read-out and setting: under `Cn1cc(-c2ccncc2)c(-c2ccc(OCc3ccc4ccccc4n3)cc2)n1` stands 52.2%; under `Cc1cn2cc(C(=O)N(C)CCO)cc(N[C@@H]3CCOc4cccc(C)c43)c2n1`, 27.8%.
Turning to `Nc1ccn([C@@H]2CS[C@H](CO)O2)c(=O)n1`, the “activity change, negative = inhibition” value is 14.9% [at 92.8 µM].
For the compound `Clc1cccc(-c2nnnn2Cc2cccnc2)c1Cl`, the “activity change, negative = inhibition” value is 4.57%.
The same measure, in the same setting: under `C[C@@H](Oc1cc(-n2cnc3ccc(CN4CCN(C)CC4)cc32)sc1C(N)=O)c1ccccc1C(F)(F)F` stands 41.2%; under `CC(C)(C)NC(=O)[C@H]1CN(Cc2cccnc2)CCN1C[C@@H](O)C[C@@H](Cc1ccccc1)C(=O)N[C@H]1c2ccccc2C[C@H]1O`, 414%; under `O=C(NCCCNc1nc(Nc2cccc(NC(=O)N3CCCC3)c2)ncc1I)c1cccs1`, 63.9%.
In the case of `CN1c2cc(O)c(N=NC(N)=O)cc2CC1S(=O)(=O)O` (stereo unspecified), the “activity change, negative = inhibition” value is 0.34%.
In the case of `c1cc(-c2cnn3cc(-c4ccc(OCCN5CCCCC5)cc4)cnc23)ccn1`, the “activity change, negative = inhibition” value was -2.28%.
On the same count and under the same terms, next, `CC=CC1=C(C(=O)O)N2C(=O)[C@H](NC(=O)[C@H](N)c3ccc(O)cc3)[C@@H]2SC1`: -0.395%.
Same read-out and setting: under `CC(O)C1C(=O)N2C(C(=O)O)=C(SC3CNC(C(=O)N(C)C)C3)C(C)C12` (stereo unspecified) stands 14.5%; under `c1nc2nc(Nc3ccc(N4CCOCC4)cc3)nc(NC3CCCCC3)c2[nH]1`, 26.6%.
Consider `CC1COC2(CCN(c3nc(=O)c4cc(C(F)(F)F)cc([N+](=O)[O-])c4s3)CC2)O1` (stereo unspecified), for which the “activity change, negative = inhibition” value is 2.4%.
For the compound `Nc1nccc(Oc2ccc(NC(=O)c3c[nH]cc(-c4ccc(F)cc4)c3=O)cc2F)c1Cl`, the “activity change, negative = inhibition” value was -7.06%.
Regarding `CC(C)CC(=O)Nc1n[nH]c2c1CN(C(=O)C1CCN(C)CC1)C2(C)C`, the “activity change, negative = inhibition” value is 2.49%.
On the same count and under the same terms, under `OCc1ccc(-c2ccc(-c3ccc(CO)s3)o2)s1` stands 7.34%; under `Cc1nc(Nc2n[nH]c3c2CN(C(=O)N[C@H](CN(C)C)c2ccccc2)C3(C)C)c2sccc2n1`, 104%.
On the same count and under the same terms, under `COc1cc(-c2nn(C3CCC(N4CCN(C(C)=O)CC4)CC3)c3ncnc(N)c23)ccc1NC(=O)c1cc2ccccc2n1C` (stereo unspecified) stands -8.53%; under `COc1cc2c(NC3CCN(C(C)C)CC3)nc(C3CCCCC3)nc2cc1OCCCN1CCCC1`, 0.594%.
Same read-out and setting: next, `COc1cc(C(=O)NS(=O)(=O)c2ccccc2C)ccc1Cc1cn(C)c2ccc(NC(=O)OC3CCCC3)cc12`: -17.9%.
As to `CCc1c2c(nc3ccc(O)cc13)-c1cc3c(c(=O)n1C2)COC(=O)[C@]3(O)CC`, the “activity change, negative = inhibition” value is 19.7%.
In the case of `COC(=O)C[C@](O)(CCCC(C)(C)O)C(=O)O[C@@H]1C(OC)=C[C@]23CCCN2CCc2cc4c(cc2[C@H]13)OCO4`, the “activity change, negative = inhibition” value was 15.6%.

Source of the values: PubChem BioAssay (NCATS).
